From PubChem BioAssay
Several values for one entry are separate records, joined by “and”; a condition that tells them apart may be missing. Equal entries are not always repeated. Activity calls are given as the source filed them.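 Rule for the calls, unless noted: active = compounds whose cell count with miR-34 switched on is under 0.7 times the count with it off; inactive = the rest.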

System: Aerobactin synthetase IucA (Klebsiella pneumoniae)
Test: inhibition of K. pneumoniae IucA enzyme – biochemical, Tocris library, absorbance (AID 1345561; call rule not given here;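 note: 100% = enzyme without compound and 0% = no enzyme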)
Conditions: purified IucA enzyme assay, absorbance (OD) read-out; active compounds read low; concentration not given here

**Q.** With `NS(=O)(=O)c1nn2cc(-c3ccccc3)nc2s1` as the molecule, how does the remaining activity read?
**A.** 99.1% (inactive)

**Q.** For `COc1oc(=O)c2cc(N)ccc2c1Cl`, which remaining activity is on record?
**A.** 95.9% (inactive)

**Q.** With `CN(N=O)C(=O)N[C@H]1C(O)O[C@H](CO)[C@@H](O)[C@@H]1O` (stereo partly drawn) as the molecule, how does the remaining activity read?
**A.** 111% (inactive)

**Q.** For `N[C@@H](C(=O)O)c1ccc(O)c(C(=O)O)c1`, which remaining activity is on record?
**A.** 100% (inactive)

**Q.** For `O=C(NC1CCN(Cc2ccccc2)CC1)c1ccc(I)cc1`, which remaining activity is on record?
**A.** 113% (inactive)

**Q.** With `CC(=O)N(OCc1ccccc1)[C@@H]1c2cc(C#N)ccc2OC(C)(C)[C@H]1O` as the molecule, how does the remaining activity read?
**A.** 105% (inactive)

**Q.** Which remaining activity does the source give for `c1ccc(Oc2nc(NC3CCCCC3)c3[nH]cnc3n2)cc1` here?
**A.** 110% (inactive)

**Q.** For `CCOC(=O)C1CSC(Cc2ccc(OCc3ccc([N+](=O)[O-])cc3)cc2)N1` (stereo not drawn), which remaining activity is on record?
**A.** 95.4% (inactive)

**Q.** Which remaining activity does the source give for `COc1cccc(C=NC=Nc2cccc(OC)c2)c1` here?
**A.** 120% (inactive)

**Q.** Which remaining activity does the source give for `C[C@@H]1CC2C3CCC4=CC(=O)C=CC4(C)C3(F)[C@@H](O)CC2(C)C1(O)C(=O)CO` (stereo partly drawn) here?
**A.** 110% (inactive)

**Q.** Which remaining activity does the source give for `CCCCCN=c1ccn(Cc2ccccc2)c2ccccc12` here?
**A.** 114% (inactive)

**Q.** With `O=c1[nH]c2cc(Cl)ccc2c(O)c1-c1cccc(Oc2ccccc2)c1` as the molecule, how does the remaining activity read?
**A.** 103% (inactive)

**Q.** For `N[C@@H](Cc1cc(CP(=O)(O)O)cc(-c2ccccc2Cl)c1)C(=O)O`, which remaining activity is on record?
**A.** 118% (inactive)

**Q.** With `CC(C)c1ccccc1S(=O)(=O)c1cc(N)c2ncccc2c1[N+](=O)[O-]` as the molecule, how does the remaining activity read?
**A.** 94.3% (inactive)

**Q.** For `CCn1c(=O)[nH]c2ccccc21`, which remaining activity is on record?
**A.** 111% (inactive)

**Q.** Which remaining activity does the source give for `C[C@@H]1C(=O)OC2[C@H](O)C34[C@H]5C[C@@H](C(C)(C)C)[C@]36[C@@H](OC(=O)[C@@H]6O)O[C@@]4(C(=O)O5)[C@]21O` (stereo partly drawn) here?
**A.** 112% (inactive)

**Q.** Which remaining activity does the source give for `OCCNCCCOc1cccc(Cl)c1Cl` here?
**A.** 98.9% (inactive)

**Q.** For `CCCCC1CCC(c2nc(-c3ccncc3)no2)CC1` (stereo not drawn), which remaining activity is on record?
**A.** 122% (inactive)

**Q.** Which remaining activity does the source give for `Cc1ccc2c(=O)c3ccccc3n(CCCN)c2c1C` here?
**A.** 96.6% (inactive)

**Q.** For `N[C@@H](C(=O)O)[C@@H](OCc1ccccc1)C(=O)O` (racemic), which remaining activity is on record?
**A.** 110% (inactive)

**Q.** For `NC(N)=Nc1ccc(Cl)cc1`, which remaining activity is on record?
**A.** 81.8% (inactive)

**Q.** For `CN1c2cc3c(cc2N=C(c2ccc(C(=O)O)cc2)c2ccccc21)C(C)(C)CCC3(C)C`, which remaining activity is on record?
**A.** 106% (inactive)

**Q.** For `C/C(=N\NC(=O)[C@@H]1C(=O)NC[C@H]1c1ccccc1)c1cccc(Br)c1`, which remaining activity is on record?
**A.** 103% (inactive)

**Q.** For `Cn1cccc1/C=C1\C(=O)NC(=O)c2ccccc21`, which remaining activity is on record?
**A.** 129% (inactive)

**Q.** With `O=C(/C=C/c1ccccc1)NC(NC(=S)Nc1cccc2cccnc12)C(Cl)(Cl)Cl` (stereo not drawn) as the molecule, how does the remaining activity read?
**A.** 124% (inactive)

**Q.** For `CN(Cc1ccccc1)C(=O)[C@H](Cc1ccc2ccccc2c1)NC(=O)[C@@H]1C[C@@H](O)CN1C(=O)c1cn(C)c2ccccc12`, which remaining activity is on record?
**A.** 102% (inactive)

**Q.** With `Nc1nc(Nc2ccccc2)nc2c1ncn2[C@@H]1O[C@H](CO)[C@@H](O)[C@H]1O` as the molecule, how does the remaining activity read?
**A.** 107% (inactive)

**Q.** With `C[C@@H](CN1CCC(n2c(=O)[nH]c3cc(Cl)ccc32)CC1)NC(=O)c1ccc2ccccc2c1` as the molecule, how does the remaining activity read?
**A.** 106% (inactive)

**Q.** With `COC(=O)c1sccc1S(=O)(=O)Nc1ccc(Nc2ccccc2)cc1OC` as the molecule, how does the remaining activity read?
**A.** 87.9% (inactive)

**Q.** Which remaining activity does the source give for `c1ccc2cc(C3=NCCN3)ncc2c1` here?
**A.** 113% (inactive)

**Q.** Which remaining activity does the source give for `COc1ccccc1N1CCN(CCN2C(=O)c3ccccc3C(C)(C)C2=O)CC1` here?
**A.** 124% (inactive)

**Q.** Which remaining activity does the source give for `CCCCN1CCC(CCC(=O)c2cc(Cl)c(N)cc2OC)CC1` here?
**A.** 95.7% (inactive)

**Q.** With `N[C@H]1CCN(O)C1=O` as the molecule, how does the remaining activity read?
**A.** 122% (inactive)

**Q.** With `NC(=NC1C2CC3CC(C2)CC1C3)Nc1ccc(I)cc1` (stereo not drawn) as the molecule, how does the remaining activity read?
**A.** 126% (inactive)

**Q.** For `Cn1ccc2cc(NC(=O)Nc3cccnc3)ccc21`, which remaining activity is on record?
**A.** 111% (inactive)

**Q.** Which remaining activity does the source give for `CC(=O)OCCNC(=O)c1cccnc1` here?
**A.** 106% (inactive)

**Q.** For `N[C@H](C(=O)O)c1ccc(C(=O)O)c(O)c1`, which remaining activity is on record?
**A.** 95.5% (inactive)

**Q.** For `N[C@@H](Cn1ccc(=O)n(Cc2ccccc2C(=O)O)c1=O)C(=O)O`, which remaining activity is on record?
**A.** 102% (inactive)

**Q.** For `NC(C(=O)O)c1cc(O)ccc1Cl` (stereo not drawn), which remaining activity is on record?
**A.** 120% (inactive)

System: not listed separately
Test: viability loss with induced miR-34 in A549 – imaging, A549 dox-inducible miR-34, nuclei and caspase counts, primary screen (AID 1347080)
Conditions: A549 miR-34 inducible, Hoechst nuclei count, 48 h; active compounds read low; cell number ratio, induced over uninduced

**Q.** Which fold change does the source give for `NS(=O)(=O)c1nn2cc(-c3ccccc3)nc2s1` here?
**A.** 1.09 (inactive)

**Q.** Which fold change does the source give for `COc1oc(=O)c2cc(N)ccc2c1Cl` here?
**A.** 0.989 (inactive)

**Q.** With `CN(N=O)C(=O)N[C@H]1C(O)O[C@H](CO)[C@@H](O)[C@@H]1O` (stereo partly drawn) as the molecule, how does the fold change read?
**A.** 0.958 (inactive)

**Q.** For `N[C@@H](C(=O)O)c1ccc(O)c(C(=O)O)c1`, which fold change is on record?
**A.** 0.932 (inactive)

**Q.** With `O=C(NC1CCN(Cc2ccccc2)CC1)c1ccc(I)cc1` as the molecule, how does the fold change read?
**A.** 0.862 (inactive)

**Q.** With `CC(=O)N(OCc1ccccc1)[C@@H]1c2cc(C#N)ccc2OC(C)(C)[C@H]1O` as the molecule, how does the fold change read?
**A.** 0.887 (inactive)

**Q.** With `c1ccc(Oc2nc(NC3CCCCC3)c3[nH]cnc3n2)cc1` as the molecule, how does the fold change read?
**A.** 0.921 (inactive)

**Q.** For `CCOC(=O)C1CSC(Cc2ccc(OCc3ccc([N+](=O)[O-])cc3)cc2)N1` (stereo not drawn), which fold change is on record?
**A.** 0.923 (inactive)

**Q.** With `COc1cccc(C=NC=Nc2cccc(OC)c2)c1` as the molecule, how does the fold change read?
**A.** 0.917 (inactive)

**Q.** With `C[C@@H]1CC2C3CCC4=CC(=O)C=CC4(C)C3(F)[C@@H](O)CC2(C)C1(O)C(=O)CO` (stereo partly drawn) as the molecule, how does the fold change read?
**A.** 0.804 (inactive)

**Q.** With `CCCCCN=c1ccn(Cc2ccccc2)c2ccccc12` as the molecule, how does the fold change read?
**A.** 1.09 (inactive)

**Q.** For `O=c1[nH]c2cc(Cl)ccc2c(O)c1-c1cccc(Oc2ccccc2)c1`, which fold change is on record?
**A.** 0.963 (inactive)

**Q.** For `N[C@@H](Cc1cc(CP(=O)(O)O)cc(-c2ccccc2Cl)c1)C(=O)O`, which fold change is on record?
**A.** 0.967 (inactive)

**Q.** With `CC(C)c1ccccc1S(=O)(=O)c1cc(N)c2ncccc2c1[N+](=O)[O-]` as the molecule, how does the fold change read?
**A.** 0.871 (inactive)

**Q.** With `CCn1c(=O)[nH]c2ccccc21` as the molecule, how does the fold change read?
**A.** 0.854 (inactive)

**Q.** Which fold change does the source give for `C[C@@H]1C(=O)OC2[C@H](O)C34[C@H]5C[C@@H](C(C)(C)C)[C@]36[C@@H](OC(=O)[C@@H]6O)O[C@@]4(C(=O)O5)[C@]21O` (stereo partly drawn) here?
**A.** 0.923 (inactive)

**Q.** Which fold change does the source give for `OCCNCCCOc1cccc(Cl)c1Cl` here?
**A.** 0.929 (inactive) and 0.971 (inactive)

**Q.** With `CCCCC1CCC(c2nc(-c3ccncc3)no2)CC1` (stereo not drawn) as the molecule, how does the fold change read?
**A.** 0.974 (inactive) and 0.949 (inactive)

**Q.** For `Cc1ccc2c(=O)c3ccccc3n(CCCN)c2c1C`, which fold change is on record?
**A.** 1.17 (inactive)

**Q.** With `N[C@@H](C(=O)O)[C@@H](OCc1ccccc1)C(=O)O` (racemic) as the molecule, how does the fold change read?
**A.** 0.921 (inactive)

**Q.** For `NC(N)=Nc1ccc(Cl)cc1`, which fold change is on record?
**A.** 0.948 (inactive)

**Q.** With `CN1c2cc3c(cc2N=C(c2ccc(C(=O)O)cc2)c2ccccc21)C(C)(C)CCC3(C)C` as the molecule, how does the fold change read?
**A.** 0.924 (inactive)

**Q.** With `C/C(=N\NC(=O)[C@@H]1C(=O)NC[C@H]1c1ccccc1)c1cccc(Br)c1` as the molecule, how does the fold change read?
**A.** 0.887 (inactive)

**Q.** For `Cn1cccc1/C=C1\C(=O)NC(=O)c2ccccc21`, which fold change is on record?
**A.** 0.918 (inactive)

**Q.** With `O=C(/C=C/c1ccccc1)NC(NC(=S)Nc1cccc2cccnc12)C(Cl)(Cl)Cl` (stereo not drawn) as the molecule, how does the fold change read?
**A.** 1.01 (inactive)

**Q.** Which fold change does the source give for `CN(Cc1ccccc1)C(=O)[C@H](Cc1ccc2ccccc2c1)NC(=O)[C@@H]1C[C@@H](O)CN1C(=O)c1cn(C)c2ccccc12` here?
**A.** 0.957 (inactive)

**Q.** Which fold change does the source give for `Nc1nc(Nc2ccccc2)nc2c1ncn2[C@@H]1O[C@H](CO)[C@@H](O)[C@H]1O` here?
**A.** 0.978 (inactive)

**Q.** With `C[C@@H](CN1CCC(n2c(=O)[nH]c3cc(Cl)ccc32)CC1)NC(=O)c1ccc2ccccc2c1` as the molecule, how does the fold change read?
**A.** 1.11 (inactive)

**Q.** With `COC(=O)c1sccc1S(=O)(=O)Nc1ccc(Nc2ccccc2)cc1OC` as the molecule, how does the fold change read?
**A.** 0.862 (inactive)

**Q.** With `c1ccc2cc(C3=NCCN3)ncc2c1` as the molecule, how does the fold change read?
**A.** 0.991 (inactive)

**Q.** Which fold change does the source give for `COc1ccccc1N1CCN(CCN2C(=O)c3ccccc3C(C)(C)C2=O)CC1` here?
**A.** 1.04 (inactive)

**Q.** Which fold change does the source give for `CCCCN1CCC(CCC(=O)c2cc(Cl)c(N)cc2OC)CC1` here?
**A.** 0.973 (inactive)

**Q.** With `N[C@H]1CCN(O)C1=O` as the molecule, how does the fold change read?
**A.** 1.02 (inactive)

**Q.** With `NC(=NC1C2CC3CC(C2)CC1C3)Nc1ccc(I)cc1` (stereo not drawn) as the molecule, how does the fold change read?
**A.** 1.12 (inactive)

**Q.** With `Cn1ccc2cc(NC(=O)Nc3cccnc3)ccc21` as the molecule, how does the fold change read?
**A.** 0.984 (inactive)

**Q.** For `CC(=O)OCCNC(=O)c1cccnc1`, which fold change is on record?
**A.** 0.936 (inactive)

**Q.** With `N[C@H](C(=O)O)c1ccc(C(=O)O)c(O)c1` as the molecule, how does the fold change read?
**A.** 0.931 (inactive)

**Q.** Which fold change does the source give for `N[C@@H](Cn1ccc(=O)n(Cc2ccccc2C(=O)O)c1=O)C(=O)O` here?
**A.** 0.972 (inactive)

**Q.** With `NC(C(=O)O)c1cc(O)ccc1Cl` (stereo not drawn) as the molecule, how does the fold change read?
**A.** 1.01 (inactive)
